# Test results reported in PubChem BioAssay (NCATS).
# Results filed as inconclusive are left out. Unmarked numbers belong to inactive results. Calls of active or inactive are those of the source. Calls come from the whole dose curve; as a rule, active = well fitted curve in the direction sought with a large enough effect; inconclusive = small, poorly fitted or top-dose-only effect, or another doubt; inactive = no such curve, though single readings can be large; an effect the other way counts as inactive or inconclusive. Starred links: 1 amine or outer side, 2 acyl side, 3 side chain; linkers in the order of their positions; H or OH if unused. Positions of bridges follow the written chain, without caps; N, C: chain ends. Non-standard residues stand in square brackets, D forms with d. Residues, ends and D or L forms follow the SMILES beside them. Chains are numbered I, II in the order given. *: point of attachment. Actinocin(9to1) = Cc1c2oc3c(C)ccc(C(=O)[*:1])c3nc-2c(C(=O)[*:2])c(N)c1=O; NMeV = CN[CH](C(=O)O)C(C)C; Nva = CCC[C@H](N)C(=O)O; Cbz = O=C(OCc1ccccc1)*; Sar = CNCC(=O)O
# Key:
# [1] = target: Glutathione peroxidase 1 (Homo sapiens) (UniProt P07203); experiment: Primary qHTS Assay for Inhibitors of Recombinant Selenoprotein Glutathione Peroxidase 1 (GPX1) (AID 1845191); note: nearly all actives have a fitted effect of over 65% in size; note: potency is the fitted concentration of half-maximal effect
# Glutathione peroxidase 1 (Homo sapiens), sequence (P07203 whole entry, looked up): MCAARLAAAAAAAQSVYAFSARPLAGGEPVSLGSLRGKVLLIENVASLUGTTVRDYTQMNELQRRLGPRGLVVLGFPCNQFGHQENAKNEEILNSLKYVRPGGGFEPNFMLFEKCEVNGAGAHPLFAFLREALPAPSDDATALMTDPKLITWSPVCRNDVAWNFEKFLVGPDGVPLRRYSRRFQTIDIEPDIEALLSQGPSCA
# In short: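 10 nM GPX1 + cpd, 30 min RT; start w/ 1 mM GSH, 0.5 mM cumene hydroperoxide, 0.5 mM NADPH, 100 nM GR, 0.01% BSA; buffer 50 mM Tris-HCl pH 7.5, 2 mM EDTA, 150 mM NaCl; Fl 340/450, 0 & 15 min.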
# [2] = target: Phospholipid hydroperoxide glutathione peroxidase GPX4 (Homo sapiens) (UniProt P36969); experiment: Primary qHTS Assay for Inhibitors of Recombinant Selenoprotein Glutathione Peroxidase 4 (GPX4) (AID 1845192); note: nearly all actives have a fitted effect of over 65% in size
# Phospholipid hydroperoxide glutathione peroxidase GPX4 (Homo sapiens), sequence (P36969 whole entry, looked up): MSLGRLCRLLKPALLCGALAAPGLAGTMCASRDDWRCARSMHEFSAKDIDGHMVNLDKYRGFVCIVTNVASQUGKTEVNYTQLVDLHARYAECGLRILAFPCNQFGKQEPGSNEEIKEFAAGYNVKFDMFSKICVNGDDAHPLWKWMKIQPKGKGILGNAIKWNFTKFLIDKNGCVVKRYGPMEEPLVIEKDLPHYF
# In short: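 NADPH consumption, followed by fluorescence at 340/450 nm between 0 and 15 min, reports GPX4 activity via coupled glutathione reductase (100 nM). Enzyme 200 nM was pre-exposed to compound 30 min; 0.5 mM cumene hydroperoxide and 1 mM GSH served as substrates.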
# [3] = Quantitative High-Throughput drug screen in 47 multiple myeloma cell lines against the NCATS MIPE library collection: FR4_PLB cell viability assay (AID 1918924; note: nearly all actives have a fitted effect of over 35% in size; note: potency is the fitted concentration of half-maximal effect)
# In short: (§1)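 Primary qHTS used for cherry-picking: cells at 500/well, library compounds for 48 h (37C, 5% CO2), luminescent ATP assay.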
# [4] = Quantitative High-Throughput drug screen in 47 multiple myeloma cell lines against the NCATS MIPE library collection: Delta47_JCRB cell viability assay (AID 1918925; note: nearly all actives have a fitted effect of over 45% in size; note: potency is the fitted concentration of half-maximal effect)
# In short: (§2)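 qHTS of the MIPE 4.0 collection: 500 myeloma cells/well, 48 h drug exposure at 37C in 5% CO2, then CellTiter-Glo for 5 min at room temperature before luminescence reading.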
# [5] = Quantitative High-Throughput drug screen in 47 multiple myeloma cell lines against the NCATS MIPE library collection: EJM_DSMZ cell viability assay (AID 1918926; note: nearly all actives have a fitted effect of over 30% in size; note: potency is the fitted concentration of half-maximal effect)
# In short: as §2
# [6] = Quantitative High-Throughput drug screen in 47 multiple myeloma cell lines against the NCATS MIPE library collection: AMO1_DSMZ cell viability assay (AID 1918927; note: nearly all actives have a fitted effect of over 30% in size; note: potency is the fitted concentration of half-maximal effect)
# In short: as §2
# [7] = Quantitative High-Throughput drug screen in 47 multiple myeloma cell lines against the NCATS MIPE library collection: ARP1_JJKsccF8 cell viability assay (AID 1918928; note: nearly all actives have a fitted effect of over 40% in size; note: potency is the fitted concentration of half-maximal effect)
# In short: (§3)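 Luminescence from CellTiter-Glo, taken after 5 min at room temperature, reports cellular ATP as viability. Cells (500 per well) had been treated 48 h at 37 °C with MIPE 4.0 compounds, scaled between DMSO and medium-only controls.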
# [8] = Quantitative High-Throughput drug screen in 47 multiple myeloma cell lines against the NCATS MIPE library collection: ARD_JJKsccE7 cell viability assay (AID 1918929; note: potency is the fitted concentration of half-maximal effect)
# In short: as §2
# [9] = Quantitative High-Throughput drug screen in 47 multiple myeloma cell lines against the NCATS MIPE library collection: Karpas620_DSMZ cell viability assay (AID 1918959); note: nearly all actives have a fitted effect of over 30% in size; note: potency is the fitted concentration of half-maximal effect
# In short: as §1
# [10] = Quantitative High-Throughput drug screen in 47 multiple myeloma cell lines against the NCATS MIPE library collection: Karpas417_ECACC cell viability assay (AID 1918961); conditions: Karpas417 myeloma viability, CellTiter-Glo ATP luminescence, 48 h; viability (% of DMSO): at 45.8 µM (top of the series); note: potency is the fitted concentration of half-maximal effect
# In short: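 We plated 500 myeloma cells per well, pinned in MIPE 4.0 compounds, and incubated for 48 hours at 37C. ATP was then quantified with CellTiter-Glo, with DMSO and media-only wells defining 100% and 0%.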
# [11] = Quantitative High-Throughput drug screen in 47 multiple myeloma cell lines against the NCATS MIPE library collection: JIM3_ECACC cell viability assay (AID 1918963; note: nearly all actives have a fitted effect of over 35% in size; note: potency is the fitted concentration of half-maximal effect)
# In short: as §1
# [12] = Quantitative High-Throughput drug screen in 47 multiple myeloma cell lines against the NCATS MIPE library collection: JIM1_ECACC cell viability assay (AID 1918964; note: potency is the fitted concentration of half-maximal effect)
# In short: as §2
# [13] = Quantitative High-Throughput drug screen in 47 multiple myeloma cell lines against the NCATS MIPE library collection: KMM1_JCRB cell viability assay (AID 1918960); note: nearly all actives have a fitted effect of over 30% in size; note: potency is the fitted concentration of half-maximal effect
# In short: as §3
# [14] = Quantitative High-Throughput drug screen in 47 multiple myeloma cell lines against the NCATS MIPE library collection: KHM11_PLB cell viability assay (AID 1918962); note: nearly all actives have a fitted effect of over 35% in size; note: potency is the fitted concentration of half-maximal effect
# In short: as §1
SMILES,Potency [1],Potency [2],Potency [3],Potency [4],Potency [5],Potency [6],Potency [7],Potency [8],Potency [9],Potency [10],Potency [11],Potency [12],Potency [13],Potency [14]
O=C(CN1C(=O)C2(CCCC2)NC[C@H]1c1cc(F)cc(F)c1)Nc1ccc2c(c1)C[C@@]1(C2)C(=O)Nc2ncccc21,inactive,inactive,inactive,inactive,inactive,inactive,inactive,inactive,inactive,inactive,inactive,18700 nM (active),,
O=C1NCCc2[nH]c(-c3ccncc3)cc21,inactive,inactive,1.87 µM (active),2960 nM (active),1.87 µM (active),1660 nM (active),5.9 µM (active),4180 nM (active),2.35 µM (active),,7.43 µM (active),662 nM (active),1050 nM (active),2.09 µM (active)
CC(C)C[C@H](NC(=O)CNC(=O)c1cc(Cl)ccc1Cl)B1OC(=O)CC(CC(=O)O)(C(=O)O)O1 (stereo partly drawn),inactive,inactive,0.0418 µM (active),33.2 nM (active),0.0833 µM (active),23.5 nM (active),0.0332 µM (active),52.6 nM (active),0.0526 µM (active),,0.0833 µM (active),37.2 nM (active),41.8 nM (active),0.0372 µM (active)
"Cc1c2oc3c(C)ccc(C(=O)NC4C(=O)NC(C(C)C)C(=O)N5CCCC5C(=O)N(C)CC(=O)N(C)C(C(C)C)C(=O)OC4C)c3nc-2c(C(=O)NC2C(=O)NC(C(C)C)C(=O)N3CCCC3C(=O)N(C)CC(=O)N(C)C(C(C)C)C(=O)OC2C)c(N)c1=O (stereo not drawn) (I: TVP[Sar][NMeV] / II: TVP[Sar][NMeV]; ester I:1-I:C, II:1-II:C; linker I:N-II:N via Actinocin(9to1); configuration not given here)",inactive,inactive,inactive,inactive,inactive,inactive,inactive,inactive,inactive,inactive,inactive,inactive,inactive,inactive
Cc1cc(Nc2ncc3c(n2)N(C)C(=O)N(c2cc(NC(=O)c4cccc(C(F)(F)F)c4)ccc2C)C3)n(C)n1,inactive,inactive,0.418 µM (active),209 nM (active),0.662 µM (active),833 nM (active),0.743 µM (active),935 nM (active),1.48 µM (active),,2.64 µM (active),118 nM (active),1180 nM (active),0.372 µM (active)
CCC[C@@H](C=O)NC(=O)[C@H](CC(C)C)NC(=O)[C@H](CC(C)C)NC(=O)OCc1ccccc1 (Cbz-Leu-Leu-[Nva]-aldehyde),inactive,inactive,0.833 µM (active),332 nM (active),1.48 µM (active),296 nM (active),,332 nM (active),0.332 µM (active),296 nM (active),0.935 µM (active),372 nM (active),235 nM (active),0.469 µM (active)
O=C1CSC(=O)N1C(CCc1ccncc1)COc1ccc(-c2cccc([N+](=O)[O-])c2)cc1 (stereo not drawn),inactive,inactive,18.7 µM (active),4180 nM (active),0.935 µM (active),inactive,3.32 µM (active),inactive,inactive,46.9 nM (active),,inactive,inactive,10.5 µM (active)
COc1cccc2c1C(=O)c1c(O)c3c(c(O)c1C2=O)C[C@@](O)(C(=O)CO)C[C@@H]3O[C@H]1C[C@H](N)[C@H](OC2CCCCO2)[C@H](C)O1 (stereo partly drawn),inactive,inactive,3.72 µM (active),833 nM (active),2.35 µM (active),inactive,3.32 µM (active),inactive,inactive,inactive,3.72 µM (active),,inactive,2.09 µM (active)
O=C1c2cccc(O)c2C(=O)c2c(O)cc(CO)cc21,4.09 µM (active),inactive,inactive,inactive,inactive,inactive,,inactive,inactive,,inactive,inactive,inactive,inactive
O=C(CCCCCCC(=O)Nc1cccnc1)NO,inactive,inactive,2.35 µM (active),2960 nM (active),7.43 µM (active),2350 nM (active),2.35 µM (active),3320 nM (active),7.43 µM (active),,16.6 µM (active),4180 nM (active),1660 nM (active),8.33 µM (active)
COc1cc2c(cc1OC)[C@@H]1C(=O)c3ccc4c(c3O[C@@H]1CO2)C=CC(C)(C)O4,inactive,inactive,4.18 µM (active),10.5 nM (active),8.33 µM (active),93.5 nM (active),0.059 µM (active),23.5 nM (active),0.0332 µM (active),209 nM (active),,1180 nM (active),526 nM (active),4.18 µM (active)
COc1cc([C@@H]2c3cc4c(cc3[C@H](O)[C@H]3COC(=O)[C@@H]23)OCO4)cc(OC)c1OC,inactive,inactive,0.0296 µM (active),166 nM (active),0.59 µM (active),26.4 nM (active),0.0526 µM (active),59 nM (active),,,,,83.3 nM (active),0.105 µM (active)
CCC(C(=O)O)C1CCC(C)C(C(C)C(O)C(C)C(=O)C(CC)C2OC3(C=CC(O)[C@@]4(CC[C@](C)(C5CC[C@@](O)(CC)C(C)O5)O4)O3)C(C)CC2C)O1 (stereo partly drawn),inactive,inactive,16.6 µM (active),4690 nM (active),5.9 µM (active),132 nM (active),1.87 µM (active),209 nM (active),,,1.48 µM (active),332 nM (active),,14.8 µM (active)
